Measured values reported in ChEMBL document CHEMBL3433997, “St. Jude Leishmania screening dataset” (2016).

What follows are molecules tested against Solute carrier family 2, facilitated glucose transporter member 1 (Homo sapiens) (UniProt P11166) (assay: ST_JUDE_LEISH: Cytotoxicity at 2uM final concentration against transgenic Leishmania Mexicana promastigotes LmGLUT1 that are glucose transport deficient and complemented with the human glucose transporter GLUT1. Activity is measured by DNA content using SYBR green in vitro).
Sequence of Solute carrier family 2, facilitated glucose transporter member 1 (Homo sapiens) (P11166 whole entry): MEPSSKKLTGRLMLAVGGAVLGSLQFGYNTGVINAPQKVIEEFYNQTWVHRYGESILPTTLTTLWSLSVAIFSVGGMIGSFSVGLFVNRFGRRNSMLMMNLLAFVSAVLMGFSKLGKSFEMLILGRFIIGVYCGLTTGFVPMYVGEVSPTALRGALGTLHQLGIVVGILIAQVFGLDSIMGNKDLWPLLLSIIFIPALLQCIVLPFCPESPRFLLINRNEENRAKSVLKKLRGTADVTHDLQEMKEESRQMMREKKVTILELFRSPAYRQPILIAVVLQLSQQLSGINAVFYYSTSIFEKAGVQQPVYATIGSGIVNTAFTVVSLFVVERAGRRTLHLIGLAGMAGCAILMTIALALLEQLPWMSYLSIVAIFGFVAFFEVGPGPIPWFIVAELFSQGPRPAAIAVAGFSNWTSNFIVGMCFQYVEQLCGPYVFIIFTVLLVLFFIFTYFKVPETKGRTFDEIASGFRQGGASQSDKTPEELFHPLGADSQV
Format: functional
Molecule `CN(Cc1ccc(NC(=O)NC2CCN(C(=O)/C=C/c3ccc(Cl)c(Cl)c3)CC2)cc1)C1CCOCC1` has an inhibition of 1.63%.
In the case of `C=C(C)CSc1nc2c(c(=O)n1CCc1ccccc1)C1(CCCC1)Cc1ccccc1-2`, the inhibition is reported as 5.95%.
`CN(C)c1ccc(-c2csc(C(=O)NC3CCCCN(Cc4ccc(C(C)(C)C)cc4)C3)c2)cc1` (stereo not drawn) gave an inhibition of -1.22%.
`CN1CCN(c2cc(NC(=O)c3ccc(-c4ccc(C#N)cc4)cc3)ccc2Cl)CC1` showed an inhibition of 0.4%.
`COc1ccc(NC(=O)CSc2nc(-c3ccccc3Cl)ns2)cc1OC` was tested, and the inhibition was -0.51%.
With `CCCCN(Cc1cnccc1-c1ccc(Br)cc1)c1ccc(C(O)(C(F)(F)F)C(F)(F)F)cc1` the inhibition was 3.94%.
`CSCCC(C(=O)O)N1C(=O)c2ccccc2C1=O` (stereo not drawn) gave an inhibition of 0.66%.
Work on `Cc1sc(C)c(C(F)(F)F)c1CNCCCNc1cc(=O)c2ccccc2[nH]1` yielded an inhibition of 4.01%.
In the case of `Nn1c(=O)oc2ccc(Cl)cc2c1=O`, the inhibition is reported as 4.15%.
In the case of `Cc1cc(Cl)ccc1N(Cc1ccccc1)c1ccnc(Cl)n1`, the inhibition is reported as 1.11%.
With `O=C(Nc1ccc(Oc2ccc(OC(F)(F)F)cc2)cc1)c1ccco1` the inhibition was 2.92%.
In the case of `Cc1cnc(NCC2CCCCC2)nc1N[C@@H](CO)C(=O)Nc1ccccc1`, the inhibition is reported as 1.68%.
`CN(CC(=O)Nc1cc(C(F)(F)F)ccc1-n1cncn1)Cc1nc2ccccc2s1` was tested, and the inhibition was 2.07%.
With `C=C[C@]1(C)C[C@@H](OC(=O)c2cncn(COC)c2=O)[C@]2(C)[C@H](C)CC[C@]3(CCC(=O)[C@H]32)[C@@H](C)[C@@H]1O` the inhibition was -0.03%.
In the case of `COc1ccccc1N1CCN(C(C(=O)NCc2cccc(F)c2)c2ccc(C)cc2)CC1` (stereo not drawn), the inhibition is reported as 2.99%.
`NC1=Nc2ccc(Cl)cc2C1(O)c1ccccc1` (stereo not drawn) showed an inhibition of 1.25%.
In the case of `COc1ccc(C2CCN(CCN3CCC(NC(=O)c4cccc(-c5ccncc5)c4)CC3)CC2)c(OC)c1`, the inhibition is reported as 1.32%.
Work on `COc1ccc2nccc([C@@H](O)CN3CCC(NC(=O)c4ccc(-c5ccccc5)s4)CC3)c2c1` yielded an inhibition of 9.94%.
For `Cc1cc(NCCCCCCN)nc(Nc2ccc(Cl)cc2)n1`, the inhibition was 5.87%.
`CN1CCN(c2ccnc3ccc(NC(=O)Nc4ccc(Br)cc4)cc23)CC1` showed an inhibition of -0.59%.
In the case of `O=C(Nc1ccc(CCNCCCc2ccccc2)cc1)Nc1ccc(Cl)c(Cl)c1`, the inhibition is reported as -0.55%.
Work on `COc1cc(Cl)c(C)cc1-n1cc(C(=O)c2cc(Br)ccc2O)cc(C#N)c1=O` yielded an inhibition of -0.77%.
Molecule `COc1cccc(C(=O)Nc2sc3c(c2C(N)=O)CCCC3)c1OC` has an inhibition of 0.25%.
With `CN1CCN(CC(=O)Nc2ccc(-c3csc(-c4nc5ccccc5[nH]4)c3)cc2)CC1` the inhibition was -0.59%.
In the case of `Cc1ccc2[nH]c(-c3ccccc3)cc(=NN=Cc3cccnc3)c2c1`, the inhibition is reported as 1.16%.
Work on `O=C(Nc1cccc(-c2cccc(-c3nc4cc(F)ccc4[nH]3)c2)c1)c1ccncc1` yielded an inhibition of 0.54%.
`Cc1cc(Cl)ccc1OC(C)C(=O)N1CCc2ccccc21` (stereo not drawn) gave an inhibition of -3.17%.
For `CCCCN(Cc1cc(Cl)c(OCC)c(OC)c1)c1ccc(C(O)(C(F)(F)F)C(F)(F)F)cc1`, the inhibition was -0.54%.
`C=Cc1ccc(-c2c(C)[nH]c(C)c(Br)c2=O)cc1` was tested, and the inhibition was 0.56%.
With `Cc1cc(N[C@@H](Cc2ccccc2)C(=O)NCCOc2ccccc2)nc(NCC2CCCCC2)n1` the inhibition was 6%.
Work on `Cc1nc(C)n(CC(=O)Nc2cccc(-c3cccc(-c4nc5cc(C(F)(F)F)ccc5[nH]4)c3)c2)n1` yielded an inhibition of 10.2%.
With `COc1cc(-c2ccc(-c3cnc(N)nc3OC)[nH]2)cc(OC)c1OC` the inhibition was 5.61%.
In the case of `O=C(Nc1cccc(-c2cccc(-c3nc4cc(F)ccc4[nH]3)c2)c1)c1c[nH]cn1`, the inhibition is reported as -0.8%.
`Cc1cccc2nc(-c3ccc(-c4ccc(CN5CCOCC5)cc4)cc3)[nH]c12` showed an inhibition of 4.34%.
In the case of `COc1ccc(NC(=O)NC2CCN(CCCCCNC(=O)/C=C/c3ccc(Cl)c(Cl)c3)C2)c(OC)c1` (stereo not drawn), the inhibition is reported as -1.78%.
Molecule `CCc1c(C)nc2nc(Cc3cccc(F)c3)nn2c1N1CCN(c2ccccn2)CC1` has an inhibition of 14.9%.
With `COc1cc(Cn2ccc3c4c(N)nc(N)nc4ccc32)cc(OC)c1OC` the inhibition was 86.3%.
`COc1ccc(-c2cccc(NC(=O)c3ccccc3)c2)cc1CN1CCCN(C)CC1` showed an inhibition of -2.02%.
`CCCc1cc(Cc2cnc(N)nc2N)cc(CCC)c1OCCCCCC(=O)OCC` was tested, and the inhibition was 4.7%.

What follows are molecules tested against Hexose transporter 1 (Plasmodium falciparum) (UniProt O97467) (assay: ST_JUDE_LEISH: Cytotoxicity at 2uM final concentration against transgenic Leishmania Mexicana promastigotes LmPfHT that are glucose transport deficient and complemented with the Plasmodium falciparum hexose transporter. Activity is measured by DNA content using SYBR green in vitro).
Format: functional
In the case of `CN(Cc1ccc(NC(=O)NC2CCN(C(=O)/C=C/c3ccc(Cl)c(Cl)c3)CC2)cc1)C1CCOCC1`, the inhibition is reported as -3.08%.
`C=C(C)CSc1nc2c(c(=O)n1CCc1ccccc1)C1(CCCC1)Cc1ccccc1-2` showed an inhibition of 5.36%.
`CN(C)c1ccc(-c2csc(C(=O)NC3CCCCN(Cc4ccc(C(C)(C)C)cc4)C3)c2)cc1` (stereo not drawn) showed an inhibition of -0.61%.
For `CN1CCN(c2cc(NC(=O)c3ccc(-c4ccc(C#N)cc4)cc3)ccc2Cl)CC1`, the inhibition was -0.14%.
`COc1ccc(NC(=O)CSc2nc(-c3ccccc3Cl)ns2)cc1OC` was tested, and the inhibition was -0.5%.
Work on `CCCCN(Cc1cnccc1-c1ccc(Br)cc1)c1ccc(C(O)(C(F)(F)F)C(F)(F)F)cc1` yielded an inhibition of 3.75%.
For `CSCCC(C(=O)O)N1C(=O)c2ccccc2C1=O` (stereo not drawn), the inhibition was 1.03%.
In the case of `Cc1sc(C)c(C(F)(F)F)c1CNCCCNc1cc(=O)c2ccccc2[nH]1`, the inhibition is reported as 4.67%.
With `Nn1c(=O)oc2ccc(Cl)cc2c1=O` the inhibition was 10.4%.
`Cc1cc(Cl)ccc1N(Cc1ccccc1)c1ccnc(Cl)n1` gave an inhibition of 1.68%.
With `O=C(Nc1ccc(Oc2ccc(OC(F)(F)F)cc2)cc1)c1ccco1` the inhibition was 1.49%.
`Cc1cnc(NCC2CCCCC2)nc1N[C@@H](CO)C(=O)Nc1ccccc1` showed an inhibition of 2.03%.
`CN(CC(=O)Nc1cc(C(F)(F)F)ccc1-n1cncn1)Cc1nc2ccccc2s1` showed an inhibition of 2.69%.
For `C=C[C@]1(C)C[C@@H](OC(=O)c2cncn(COC)c2=O)[C@]2(C)[C@H](C)CC[C@]3(CCC(=O)[C@H]32)[C@@H](C)[C@@H]1O`, the inhibition was -0.92%.
Work on `COc1ccccc1N1CCN(C(C(=O)NCc2cccc(F)c2)c2ccc(C)cc2)CC1` (stereo not drawn) yielded an inhibition of 3.56%.
`NC1=Nc2ccc(Cl)cc2C1(O)c1ccccc1` (stereo not drawn) gave an inhibition of 1.33%.
In the case of `COc1ccc(C2CCN(CCN3CCC(NC(=O)c4cccc(-c5ccncc5)c4)CC3)CC2)c(OC)c1`, the inhibition is reported as 0.37%.
In the case of `COc1ccc2nccc([C@@H](O)CN3CCC(NC(=O)c4ccc(-c5ccccc5)s4)CC3)c2c1`, the inhibition is reported as 14.6%.
`Cc1cc(NCCCCCCN)nc(Nc2ccc(Cl)cc2)n1` gave an inhibition of 5.27%.
For `CN1CCN(c2ccnc3ccc(NC(=O)Nc4ccc(Br)cc4)cc23)CC1`, the inhibition was 0.3%.
`O=C(Nc1ccc(CCNCCCc2ccccc2)cc1)Nc1ccc(Cl)c(Cl)c1` gave an inhibition of -0.63%.
`COc1cc(Cl)c(C)cc1-n1cc(C(=O)c2cc(Br)ccc2O)cc(C#N)c1=O` was tested, and the inhibition was -1.65%.
Molecule `COc1cccc(C(=O)Nc2sc3c(c2C(N)=O)CCCC3)c1OC` has an inhibition of 8.04%.
For `CN1CCN(CC(=O)Nc2ccc(-c3csc(-c4nc5ccccc5[nH]4)c3)cc2)CC1`, the inhibition was 0.35%.
Work on `Cc1ccc2[nH]c(-c3ccccc3)cc(=NN=Cc3cccnc3)c2c1` yielded an inhibition of 0.03%.
Work on `O=C(Nc1cccc(-c2cccc(-c3nc4cc(F)ccc4[nH]3)c2)c1)c1ccncc1` yielded an inhibition of 0.29%.
`Cc1cc(Cl)ccc1OC(C)C(=O)N1CCc2ccccc21` (stereo not drawn) was tested, and the inhibition was 0.81%.
`CCCCN(Cc1cc(Cl)c(OCC)c(OC)c1)c1ccc(C(O)(C(F)(F)F)C(F)(F)F)cc1` showed an inhibition of -0.97%.
For `C=Cc1ccc(-c2c(C)[nH]c(C)c(Br)c2=O)cc1`, the inhibition was 1.38%.
In the case of `Cc1cc(N[C@@H](Cc2ccccc2)C(=O)NCCOc2ccccc2)nc(NCC2CCCCC2)n1`, the inhibition is reported as 6.54%.
Molecule `Cc1nc(C)n(CC(=O)Nc2cccc(-c3cccc(-c4nc5cc(C(F)(F)F)ccc5[nH]4)c3)c2)n1` has an inhibition of 9.76%.
`COc1cc(-c2ccc(-c3cnc(N)nc3OC)[nH]2)cc(OC)c1OC` showed an inhibition of 5.42%.
`O=C(Nc1cccc(-c2cccc(-c3nc4cc(F)ccc4[nH]3)c2)c1)c1c[nH]cn1` gave an inhibition of -0.5%.
`Cc1cccc2nc(-c3ccc(-c4ccc(CN5CCOCC5)cc4)cc3)[nH]c12` gave an inhibition of 3.46%.
`COc1ccc(NC(=O)NC2CCN(CCCCCNC(=O)/C=C/c3ccc(Cl)c(Cl)c3)C2)c(OC)c1` (stereo not drawn) showed an inhibition of -1.48%.
With `CCc1c(C)nc2nc(Cc3cccc(F)c3)nn2c1N1CCN(c2ccccn2)CC1` the inhibition was 12%.
Molecule `COc1cc(Cn2ccc3c4c(N)nc(N)nc4ccc32)cc(OC)c1OC` has an inhibition of 83.5%.
Molecule `COc1ccc(-c2cccc(NC(=O)c3ccccc3)c2)cc1CN1CCCN(C)CC1` has an inhibition of -2.26%.
`CCCc1cc(Cc2cnc(N)nc2N)cc(CCC)c1OCCCCCC(=O)OCC` was tested, and the inhibition was 2.93%.
